Active and inactive are the calls of the source.

The nature of the experiment: budding yeast growth changes without added modifier – OD600, strain BY4716, 24 h, basal condition, primary screen (AID 1173). The following applies: S. cerevisiae BY4716 growth, OD600, 24 h; higher = more signal, called active from +8 up or from −8 down.
As to `COCCOC(=O)N1C(=O)[C@@]2(c3cc(C#Cc4ccc(OC)cc4)ccc31)[C@H](C(=O)N1CCCCCCC1)[C@H]1C(=O)O[C@H](c3ccccc3)[C@H](c3ccccc3)N1[C@@H]2c1ccc(O)cc1`, the z-score is -0.404 (inactive). `CN(C)C(=O)[C@]1(CCC(=O)OC(C)(C)C)N=C(c2ccc(OCCCO)cc2)O[C@@H]1c1ccccc1`: the z-score is -0.0261 (inactive). As for `COC(=O)c1c(CC[C@@H](CO)NC(=O)N[C@H](Cn2cc(-c3ccccc3C)nn2)C(C)C)oc(C(C)=O)c1C(=O)OC`, the z-score is -0.723 (inactive).

Regarding `Cc1ccc(S[C@]2(C(=O)O)CC(=O)N(Cc3ccccc3Cl)[C@@H]2c2ccc(CO)cc2)cc1`, the z-score is -0.399 (inactive). Regarding `COCCOC(=O)N1C(=O)[C@@]2(c3ccccc31)[C@H](C(=O)N1CCN(c3ncccn3)CC1)[C@H]1C(=O)O[C@H](c3ccccc3)[C@H](c3ccccc3)N1[C@@H]2c1ccc(OCCO)cc1`, the z-score is 1.89 (inactive). On to `COCCOC(=O)N1C(=O)[C@@]2(c3cc(C#Cc4ccc(OC)cc4)ccc31)[C@H](C(=O)N1CCN(c3ncccn3)CC1)[C@H]1C(=O)O[C@H](c3ccccc3)[C@H](c3ccccc3)N1[C@@H]2c1ccccc1OCCO`, for which the z-score was 2.91 (inactive). Turning to `NCCCCCNC(=O)[C@@H]1C[C@@H]2C(=O)N[C@@H](CCCCN)C(=O)N2[C@@H]1c1cccc(OCCO)c1`, the z-score was 0.198 (inactive). In the case of `COc1ccc([Si](C)(C)[C@H]2[C@H](CCn3cc([C@H](O)c4ccccc4)nn3)O[C@@]3(C(=O)N(Cc4ccc(N5CCC5=O)cc4)c4ccccc43)[C@@H]2C)cc1`, the z-score was 0.309 (inactive).

As for `O=C1C[C@@](C(=O)NCC(F)(F)F)(c2ccc([N+](=O)[O-])cc2)[C@@H](c2ccc(CO)cc2)N1C1CCCCC1`, the z-score is -0.693 (inactive). As for `C#CCNC(=O)[C@H](Cc1ccccc1)NC(=O)[C@@H](N=[N+]=[N-])C(C)C`, the figure is -1.19 (inactive); as for `C[C@H]1C2=C3C(CC[C@H]4C(OCc5ccc(F)cc5C(F)(F)F)OC[C@](C)([C@@H]34)N(C(=O)OC(C)(C)C)C2)C2COC(=O)OCC21` (stereo partly specified), -0.0764 (inactive).

Consider `CC(C)(C)OC(=O)CC[C@]1(C(=O)N2CCOCC2)N=C(c2ccc(OCCCO)cc2)O[C@H]1c1ccccc1`, for which the z-score was -0.243 (inactive). Regarding `COc1ccc([Si](C)(C)[C@H]2[C@H](CCn3cc([C@H](O)c4ccccc4)nn3)O[C@@]3(C(=O)N(Cc4cccc(N5C(=O)c6cccc7cccc5c67)c4)c4ccccc43)[C@@H]2C)cc1`, the z-score was 0.807 (inactive). Regarding `C=C(C(=O)CC[C@H](OC(=O)c1cccnc1)c1ccc(CO)o1)C(C)C`, the z-score is -1.02 (inactive). On to `C=CC1c2cc(O)c(OC)cc2CCN1Cc1sc2ccccc2c1Cl` (stereo unspecified), for which the z-score is -18.3 (active). For the molecule `CC(C)(C)OC(=O)CC[C@@]1(C(=O)O)N=C(c2ccc(OCCCO)cc2)O[C@@H]1c1ccccc1CN=[N+]=[N-]`, the z-score is -0.496 (inactive). As for `CC=CC(O)C1C=CC2C(=O)N(C)C(=O)C2N1N1CCCCC1` (stereo unspecified), the z-score was 0.383 (inactive). Turning to `CO[C@H]1O[C@H](CO)[C@@H](OC(=O)Nc2ccccc2-c2ccccc2)[C@H](OC(=O)Nc2ccc3c(c2)OCO3)[C@@H]1OC(=O)Nc1ccc2c(c1)OCO2`, the z-score was 1.03 (inactive). As for `O=C1NCC(=O)N2[C@@H]1C[C@@H](C(=O)O)[C@H]2c1ccc(O)cc1`, the figure is -0.231 (inactive); as for `C[C@@H](OCc1ccccc1)C1NC(=O)[C@@]23C(=O)N[C@@H](Cc4ccccc4)C2[C@H](C)[C@@]2(C)O[C@H]2C3/C=C/C/C=C\CNC(=O)CNC1=O` (stereo partly specified), -0.303 (inactive); as for `CCOC(=O)[C@H]1C/C=C/C[C@H](C(=O)OCC)C(=O)O[C@H]2[C@@H](OC)O[C@H](CO)[C@@H](OC(=O)CCc3ccccc3)[C@@H]2OC1=O`, -1.08 (inactive).

Consider `C=C(CCCC)/C(=C/C[C@@H](OC(C)=O)c1ccc(CO)o1)c1cc(C(=O)OC)ccc1OC`, for which the z-score is -1.63 (inactive). As for `C=CCOC(=O)[C@@H]1[C@H]2C(=O)O[C@H](c3ccccc3)[C@H](c3ccccc3)N2[C@H](c2ccc(OCCOC(=O)[C@H]3C[C@H]4C(=O)N[C@@H](CCCC[N+](C)(C)C)C(=O)N4[C@H]3c3ccc(O)cc3)cc2)[C@@]12C(=O)Nc1ccc(I)cc12`, the figure is 1.47 (inactive). For `COC1(C)CN(Cc2ccccc2Br)[C@H](/C=C/c2ccccc2)[C@H](Cc2ccccc2)O1` (stereo partly specified) the value was -0.138 (inactive); for `C=CCN1C(=O)[C@]2(CC=C)N=C(c3ccc(OCCCO)cc3)O[C@@H]2c2ccccc21`, -2.51 (inactive).

With `CCCC=C(CCC)[C@@H](NP(=O)(c1ccccc1)c1ccccc1)c1ccc(C(F)(F)F)cc1`, the z-score is 0.534 (inactive). Take `CC(C)N1C(=O)[C@@]2(c3ccc([N+](=O)[O-])cc3)CC(=O)N(C3CCCCC3)[C@@H]2c2ccc(CO)cc21`: the z-score is 0.833 (inactive).

On to `CON(C)C(=O)C=C1C[C@@H](c2cccc(Cl)c2)O[C@@H](c2cccc(Cl)c2)O1`, for which the z-score was -0.283 (inactive).

In the case of `[N-]=[N+]=NCc1ccccc1C[C@@]1(C(N)=O)N=C(c2ccc(OCCCO)cc2)O[C@@H]1c1ccccc1CN=[N+]=[N-]`, the z-score is -1.43 (inactive). `O=C(O)[C@H]1C[C@H]2C(=O)N3CCC[C@H]3C(=O)N2[C@H]1c1cccc(OCCO)c1`: the z-score is -0.361 (inactive). As for `C=C(CCCC)C(=O)CC[C@@H](OC(=O)c1ccccc1-c1ccccc1C(=O)O)c1cccc(OCCO)c1`, the z-score was -1.46 (inactive). Regarding `[N-]=[N+]=NCc1ccccc1C[C@]1(C(=O)NCC(O)CO)N=C(c2ccc(OCCCO)cc2)O[C@H]1c1ccccc1CN=[N+]=[N-]` (stereo partly specified), the z-score was -0.804 (inactive). As for `C=CCNC(=O)[C@@H]1[C@H]2C(=O)O[C@H](c3ccccc3)[C@H](c3ccccc3)N2[C@H](c2ccc(OCCO)cc2)[C@@]12C(=O)N(C(=O)OCCOC)c1ccc(C#CC3=CCCCC3)cc12`, the z-score was 1.83 (inactive). For the molecule `O=C1OCCC=C[C@H]2OC34C=CCN(c5ccc(Cl)cc5)C(=O)[C@H]3N(CCCCCO)C(=O)[C@@H]4C12` (stereo partly specified), the z-score was -0.508 (inactive). Turning to `COc1c(C)cc(-c2cc3c(c(-c4ccccc4)n2)[Si](C(C)C)(C(C)C)OC3)cc1C`, the z-score is 0.256 (inactive). As for `CCCCN1CC=CC23O[C@@H]4/C=C\CCC(C)OC(=O)C4[C@H]2C(=O)N(CCCCCCO)[C@@H]3C1=O` (stereo partly specified), the figure is 0.14 (inactive).

(Values after PubChem BioAssay.)
